# Test system: H1299
# Experiment: difference in mean normalized H2B-mRuby nuclear fluorescence intensity relative to DMSO control (normalized intensity difference (DMSO = 0)); higher = stronger increase in transgene reporter fluorescence
# Conditions: 24 h
# Protocol: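 Cancer cell lines stably expressing H2B-mRuby2 from a lentiviral PGK promoter were treated with each drug for 24 h and imaged on a Leica DMI8 (ex 541-551 / em 565-605 nm). Nuclei were segmented in CellProfiler. The value is the difference in mean per-nucleus normalized H2B-mRuby intensity versus DMSO-treated cells (about 3 repeats x 4 fields). Doxorubicin is itself fluorescent. Dasatinib is in nM.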
smiles,measurement,setting,value
C=CCn1c(=O)c2cnc(Nc3ccc(N4CCN(C)CC4)cc3)nc2n1-c1cccc(C(C)(C)O)n1 (concentration unit: uM),difference,concentration: 0.1,0.0483
same,difference,concentration: 0.5,0.108
same,difference,concentration: 1,0.027
same,difference,concentration: 2.5,-0.00187
same,difference,concentration: 5,-0.0335
Nc1ncn([C@@H]2O[C@H](CO)[C@@H](O)[C@H]2O)c(=O)n1 (concentration unit: uM),difference,concentration: 1,0.0691
same,difference,concentration: 2.5,0.0657
same,difference,concentration: 5,0.123
same,difference,concentration: 10,0.125
same,difference,concentration: 20,0.109
CNC(=O)c1cc(Oc2ccc(NC(=O)Nc3ccc(Cl)c(C(F)(F)F)c3)cc2)ccn1 (concentration unit: uM),difference,concentration: 1,0.0342
same,difference,concentration: 2.5,-0.0184
same,difference,concentration: 5,-0.0837
same,difference,concentration: 10,-0.0051
same,difference,concentration: 25,-0.155
Cn1ncnc1[C@H]1c2n[nH]c(=O)c3cc(F)cc(c23)N[C@@H]1c1ccc(F)cc1 (concentration unit: uM),difference,concentration: 1,0.0403
same,difference,concentration: 2.5,-0.0275
same,difference,concentration: 5,0.00616
same,difference,concentration: 10,0.00511
same,difference,concentration: 25,0.0863
C[C@@H]1C[C@H](N)C[C@H](c2ccncc2NC(=O)c2ccc(F)c(-c3c(F)cccc3F)n2)C1,difference,concentration: 1,0.00842
same,difference,concentration: 2.5,0.0956
same,difference,concentration: 5,0.0409
same,difference,concentration: 10,0.137
same,difference,concentration: 25,0.227
Cc1[nH]c2ccccc2c1CCNCc1ccc(/C=C/C(=O)NO)cc1 (concentration unit: nM),difference,concentration: 10,0.43
same,difference,concentration: 25,0.738
same,difference,concentration: 50,0.733
same,difference,concentration: 100,0.864
same,difference,concentration: 250,0.886
same,difference,concentration: 500,0.923
CC(=O)O[C@H]1C(=O)[C@@]2(C)[C@H]([C@H](OC(=O)c3ccccc3)[C@]3(O)C[C@H](OC(=O)[C@H](O)[C@@H](NC(=O)c4ccccc4)c4ccccc4)C(C)=C1C3(C)C)[C@]1(OC(C)=O)CO[C@@H]1C[C@@H]2O (concentration unit: nM),difference,concentration: 10,-0.0339
same,difference,concentration: 25,-0.0112
same,difference,concentration: 50,0.134
same,difference,concentration: 100,0.374
same,difference,concentration: 1000,0.566
Cc1nc(Nc2ncc(C(=O)Nc3c(C)cccc3Cl)s2)cc(N2CCN(CCO)CC2)n1 (concentration unit: nM),difference,concentration: 25,-0.00395
same,difference,concentration: 100,0.0114
same,difference,concentration: 250,0.0693
same,difference,concentration: 1000,0.167
same,difference,concentration: 2500,0.163

# From the supplement of paper PMC11026393
